Data on 40 compounds can be found in PubChem BioAssay (Tox21).

Inconclusive results are not listed. Entries that show only a call come without a potency. Unmarked numbers belong to inactive results. Calls of active or inactive are those of the source. Calls follow the shape of the dose curve; as a rule, active = well fitted inhibition curve with a large enough effect in the repeat runs; inconclusive = weak or mixed curves; inactive = flat fitted curve, though single readings scatter.
Potency is read from the fitted curve at half-maximal effect.

Sequence of Voltage-gated inwardly rectifying potassium channel KCNH2 (Homo sapiens) (Q12809 whole entry, looked up): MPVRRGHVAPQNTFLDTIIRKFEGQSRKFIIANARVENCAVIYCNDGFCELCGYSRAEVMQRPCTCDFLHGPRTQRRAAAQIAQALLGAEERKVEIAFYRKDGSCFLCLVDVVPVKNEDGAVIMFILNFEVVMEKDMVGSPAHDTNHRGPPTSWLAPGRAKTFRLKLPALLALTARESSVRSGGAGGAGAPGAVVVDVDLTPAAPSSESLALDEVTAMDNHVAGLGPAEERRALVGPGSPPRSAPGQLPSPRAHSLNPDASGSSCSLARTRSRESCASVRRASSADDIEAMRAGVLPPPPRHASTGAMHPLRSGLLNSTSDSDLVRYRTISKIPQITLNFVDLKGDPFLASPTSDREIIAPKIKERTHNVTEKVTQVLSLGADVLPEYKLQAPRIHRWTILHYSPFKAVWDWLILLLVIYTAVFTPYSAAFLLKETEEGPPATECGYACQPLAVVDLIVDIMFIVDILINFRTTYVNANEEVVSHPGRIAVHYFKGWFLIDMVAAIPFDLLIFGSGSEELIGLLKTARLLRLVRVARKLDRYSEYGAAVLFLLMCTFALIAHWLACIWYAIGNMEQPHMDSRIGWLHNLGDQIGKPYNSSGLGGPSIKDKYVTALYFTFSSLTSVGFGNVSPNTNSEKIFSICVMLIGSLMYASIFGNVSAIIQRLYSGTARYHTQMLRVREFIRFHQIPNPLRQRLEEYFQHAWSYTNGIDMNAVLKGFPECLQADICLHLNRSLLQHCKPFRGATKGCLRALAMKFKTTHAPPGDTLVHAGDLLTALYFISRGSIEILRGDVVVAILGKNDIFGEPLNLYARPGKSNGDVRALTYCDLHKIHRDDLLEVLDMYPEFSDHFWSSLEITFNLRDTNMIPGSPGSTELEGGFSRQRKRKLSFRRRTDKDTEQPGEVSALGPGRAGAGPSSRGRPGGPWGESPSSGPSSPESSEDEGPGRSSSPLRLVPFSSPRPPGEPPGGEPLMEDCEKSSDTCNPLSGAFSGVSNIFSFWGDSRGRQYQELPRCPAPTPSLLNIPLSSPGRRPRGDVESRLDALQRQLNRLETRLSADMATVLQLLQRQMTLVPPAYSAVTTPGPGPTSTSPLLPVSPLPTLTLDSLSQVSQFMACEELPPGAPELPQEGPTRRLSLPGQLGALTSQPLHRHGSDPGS

The target in this experiment is Voltage-gated inwardly rectifying potassium channel KCNH2 (Homo sapiens) (UniProt Q12809). The experiment in a line: Human Ether-a-go-go-Related Gene (hERG) channel small molecule antagonists: fluorescence cell-based qHTS assay (AID 1671200). Also: nearly all actives have a fitted effect of over 50% in size. The conditions noted are these: hERG-U2OS cells, FluxOR thallium flux fluorescence; series mostly up to 76.8 µM. An excerpt:
National Center for Advancing Translational Sciences [NCATS]
U.S. Environmental Protection Agency [EPA]
National Institutes of Environmental Health Sciences [NIEHS]
National Toxicology Program [NTP]
U.S. Food and Drug Administration [FDA]
Mutations in the hERG channel cause Long QT (LQT) syndrome. LQT syndrome is a cardiac disorder which can cause ventricle arrhythmia and sudden death. Additionally, compounds which block the hERG channel can cause acquired LQT syndrome. Several FDA approved drugs have been removed from the market due to their hERG blocking activity. A cell-based hERG channel inhibition assay can be used to screen chemical compounds that inhibit hERG channel. This assay measures hERG channel activity using thallium ions as surrogate ions to measure potassium into the cells.
Tox21 Assay Protocol Summary:
hERG-U2OS cells were resuspended in culture medium and dispensed into 1536-well, black wall/clear-bottom plates at 1000cells/well/3uL using a Multidrop Combi dispenser (Thermo Fisher, Waltham, MA). After plates were incubated at 37 C overnight, 3 uL of Loading Buffer provided by FluxOR II Potassium Ion Channel Assay kit (Thermo, Carlsbad, CA) was added to each well. The assay plates were then incubated at room temperature in the dark for 1h. […] After the assay plates were incubated at room temperature for 10 min, 1 uL of Stimulus Buffer provided by FluxOR II Potassium Ion Channel Assay kit was added into each well and fluorescence intensity (480nm excitation/540nm emission) was continuously measured for 2 min at 1 second intervals using a Functional Drug Screening System (FDSS) 7000EX kinetic plate reader (Hamamatsu, Japan).
Regarding `CN1C(=O)N(C)C(O)C1O` (stereo not given), the Potency entry is “inactive”.
In the case of `CC(C)=CCCC(C)CC(=O)O` (stereo not given), the Potency result is “inactive”.
Still for that read-out and setting: under `Nc1ccccc1S(=O)(=O)O` stands “inactive”; under `C1CN(CCOCCN2CCOCC2)CCO1`, “inactive”.
Consider `O=C(c1ccccc1)C1CCCCC1`, for which the Potency entry is “inactive”.
Take `CCCCCCCCCCCC`: the Potency entry was “inactive”.
The same measure, in the same setting: the same measure for `CCc1cccc2c(CCO)c[nH]c12`: “inactive”; for `CC(C)NCCCC1(C(N)=O)c2ccccc2-c2ccccc21`: “inactive”; for `c1cnc(N2CCN(Cc3ccc4c(c3)OCO4)CC2)nc1`: “inactive”.
Consider `CCC(C)S` (stereo not given), for which the activity change, negative = inhibition was 1.71% [at 2.72 µM].
For `CN1CCN(c2cc3c(cc2F)c(=O)c(C(=O)O)cn3-c2ccc(F)cc2)CC1`, the Potency entry was “inactive”.
Same read-out and setting: the same measure for `Cc1sccc1Br`: “inactive”.
As to `N[C@H](C(=O)O)c1ccc(O)cc1`, the activity change, negative = inhibition was 1.26% [at 15.8 µM].
Turning to `NC(CSCC(=O)O)C(=O)O` (stereo not given), the Potency entry is “inactive”.
`CO/N=C(/C(=O)N[C@@H]1C(=O)N2C(C(=O)OCOC(=O)C(C)(C)C)=C(C)CS[C@H]12)c1csc(N)n1`: the Potency result was “inactive”.
Still for that read-out and setting: the same measure for `CO[Si](CCCOCC1CO1)(OC)OC` (stereo not given): “inactive”; for `CCO/C([O-])=N/c1c[n+](N2CCOCC2)no1`: “inactive”; for `CCCC(=O)O[C@]1(C(=O)CO)CC[C@H]2[C@@H]3CCC4=CC(=O)CC[C@]4(C)[C@H]3[C@@H](O)C[C@@]21C`: “inactive”.
Same read-out and setting: under `CCC=O` stands “inactive”; under `CCC(=O)OC(C)c1ccccc1` (stereo not given), “inactive”; under `C=CCOCC(CC)(CO)COCC=C`, “inactive”.
The same measure, in the same setting: under `CCS(=O)(=O)c1ccc(OC)c(C(=O)OC)c1` stands “inactive”; under `C1OCOCO1`, “inactive”; under `O=C1OC(=O)C2CCCCC12` (stereo not given), “inactive”.
Regarding `O=c1cc(CO)occ1O`, the Potency result was “inactive”.
In the case of `CCN(CC)CCNC(=O)c1cc(S(C)(=O)=O)ccc1OC`, the Potency result was “inactive”.
Still for that read-out and setting: the same measure for `NS(=O)(=O)c1cc(C(=O)NN2C[C@H]3[C@H]4CCC(C4)[C@H]3C2)ccc1Cl`: “inactive”.
On the same count and under the same terms, under `CC(=O)c1ccccc1O` stands “inactive”; under `N=C(N)c1ccccc1`, “inactive”; under `Nc1cc(=O)[nH]c(N)n1`, “inactive”.
Still for that read-out and setting: the same measure for `FC1(F)C(F)(F)C(F)(F)C2(F)C(F)(F)C(F)(F)C(F)(F)C(F)(F)C2(F)C1(F)F` (stereo not given): “inactive”; for `CCCCC/C=C\CCC=O`: “inactive”; for `CC(C)NCC(O)c1ccc(NS(C)(=O)=O)cc1` (stereo not given): 22.1 µM (active).
For the compound `Cc1c(O)cccc1O`, the Potency entry was “inactive”.
As for `C/C=C(\C)C#N`, the Potency result was “inactive”.
Same read-out and setting: under `CC/C=C\CC/C=C/CO` stands “inactive”; under `CC(C(=O)O)c1ccc(CC2CCCC2=O)cc1` (stereo not given), “inactive”.
In the case of `CCc1nccnc1CC`, the activity change, negative = inhibition was -2.32% [at 15.8 µM].
On the same count and under the same terms, the same measure for `CCCCCCCCCCCCCC=O`: -8.57% [at 6.97 µM].
For the compound `CCOC(=O)c1ccc(C)cc1`, the Potency entry was “inactive”.
